Experiment [1] in a line: yeast TOR pathway RPL19A-GFP modulators, primary screen, cell-based, S. cerevisiae, multiplex flow cytometry (AID 1862; in the data active = percent of DMSO control GFP below about 86%;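 note: lower values mimic rapamycin by blocking the RPL19A rise seen in DMSO cells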). The settings on record: S. cerevisiae RPL19A-GFP strain, flow cytometry fluorescence, 3 h; at 10 µM; stronger effect = lower value. For orientation: A flow cytometer gives signals particle by particle.
Experiment [2] is described as follows: modulators of MEP2-GFP levels in yeast, primary screen, S. cerevisiae, multiplex flow cytometry (AID 1867;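 active = GFP response, as percent of the DMSO control, above the screen-wide mean plus 3 SD, about 139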;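 note: median GFP channel fluorescence of barcode-gated MEP2-GFP cells measured by flow cytometry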). To be noted: S. cerevisiae MEP2-GFP strain, 3 h, at 10 µM, stronger effect = higher value, 100% means same as DMSO wells.
A short description of experiment [3]: modulators of CIT2-GFP expression in yeast, primary screen, S. cerevisiae, GFP fusion, multiplex flow cytometry (AID 1870;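 active = percent response above a set limit, the screen-wide mean plus 3 SD, cut at about 130% in these data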;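 note: barcoded CIT2-GFP strain pooled with four other GFP strains with rapamycin as positive control; median GFP fluorescence per well over plate mean of DMSO wells so 100% = DMSO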). The settings on record: 3 h, at 10 µM, stronger effect = higher value.
A short description of experiment [4]: modulators of LAP4-GFP expression in yeast, primary screen, S. cerevisiae, multiplex flow cytometry (AID 1873;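 active = GFP signal, as percent of the solvent control, above the screen mean plus 3 SD, about 149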). The settings on record: 3 h, at 10 µM, stronger effect = higher value.
A short description of experiment [5]: modulators of AGP1-GFP expression in yeast TOR pathway, primary screen, cell-based, multiplex flow cytometry, S. cerevisiae (AID 1887;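 active = GFP signal above the screen-wide mean plus 3 SD, that is over about 124.5% of the solvent control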;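 note: AGP1-GFP fusion strain of S. cerevisiae within a five-strain barcoded multiplex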). The settings on record: 3 h, at 10 µM, stronger effect = higher value.
Experiment [6] in a line: inhibitors of CD8+ T cell-vesicle binding, pilot screen, LFA-1/ICAM-1 modulator project, MLPCN validation set, flow cytometry (AID 2523;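 active = response below a set limit, under 55% cells CD8-positive and vesicle-bound, and CD8 cells' 90th-percentile brightness under 279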;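 for vesicle binding response: mean PE anti-B7-1 fluorescence of CD8+ cells relative to row control; 100% = QL9-loaded vesicles with DMSO vehicle in the same plate row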). To be noted: 2C mouse CD8+ T cells, at 7 µM, stronger effect = lower value; double positive events: measured here: CD8+/vesicle+ event percentage.
Experiment [7] deals with Integrin beta-1 (Homo sapiens) + Integrin alpha-4 (Homo sapiens) (UniProt P13612+P05556). Briefly: inhibition of HUTS-21 binding to VLA-4, pilot screen, VLA-4 allosteric modulator project, U937 cells, HUTS-21 mAb, flow cytometry, validation set (AID 2674;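 active = inhibition above 50%, about 3 SD of the validation set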;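 note: antibody binding induced by the VLA-4 ligand LDV present at three times its Kd; 0% = LDV ligand with antibody and no compound and 100% = antibody without LDV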). The settings on record: HUTS-21 LIBS mAb binding, at 6.7 µM, stronger effect = higher value, binding induced by LDV ligand.
Integrin beta-1 (Homo sapiens) + Integrin alpha-4 (Homo sapiens), sequence (P05556 whole entry, looked up): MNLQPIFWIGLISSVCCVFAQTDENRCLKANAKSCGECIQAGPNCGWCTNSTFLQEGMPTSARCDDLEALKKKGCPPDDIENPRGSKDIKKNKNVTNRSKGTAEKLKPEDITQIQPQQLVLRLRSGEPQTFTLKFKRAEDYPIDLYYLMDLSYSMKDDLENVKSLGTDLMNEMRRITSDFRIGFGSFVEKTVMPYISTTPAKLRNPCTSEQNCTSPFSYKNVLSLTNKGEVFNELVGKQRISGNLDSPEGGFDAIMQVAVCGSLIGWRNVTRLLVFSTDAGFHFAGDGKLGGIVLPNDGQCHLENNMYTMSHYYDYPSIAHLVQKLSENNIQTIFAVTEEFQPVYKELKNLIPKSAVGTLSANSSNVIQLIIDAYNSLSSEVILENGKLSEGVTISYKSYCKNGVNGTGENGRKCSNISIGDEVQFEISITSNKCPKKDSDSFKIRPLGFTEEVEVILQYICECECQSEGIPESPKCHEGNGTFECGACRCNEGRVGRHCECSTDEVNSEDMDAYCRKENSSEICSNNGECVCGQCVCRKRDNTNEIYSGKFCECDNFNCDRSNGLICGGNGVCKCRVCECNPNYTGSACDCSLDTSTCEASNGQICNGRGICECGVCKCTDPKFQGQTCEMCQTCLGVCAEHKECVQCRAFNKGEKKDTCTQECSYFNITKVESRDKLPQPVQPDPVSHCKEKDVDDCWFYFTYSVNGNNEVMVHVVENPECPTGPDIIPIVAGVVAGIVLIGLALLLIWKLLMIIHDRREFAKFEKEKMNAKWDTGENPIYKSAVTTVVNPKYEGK
Integrin beta-1 (Homo sapiens) + Integrin alpha-4 (Homo sapiens), sequence (P13612 whole entry, looked up): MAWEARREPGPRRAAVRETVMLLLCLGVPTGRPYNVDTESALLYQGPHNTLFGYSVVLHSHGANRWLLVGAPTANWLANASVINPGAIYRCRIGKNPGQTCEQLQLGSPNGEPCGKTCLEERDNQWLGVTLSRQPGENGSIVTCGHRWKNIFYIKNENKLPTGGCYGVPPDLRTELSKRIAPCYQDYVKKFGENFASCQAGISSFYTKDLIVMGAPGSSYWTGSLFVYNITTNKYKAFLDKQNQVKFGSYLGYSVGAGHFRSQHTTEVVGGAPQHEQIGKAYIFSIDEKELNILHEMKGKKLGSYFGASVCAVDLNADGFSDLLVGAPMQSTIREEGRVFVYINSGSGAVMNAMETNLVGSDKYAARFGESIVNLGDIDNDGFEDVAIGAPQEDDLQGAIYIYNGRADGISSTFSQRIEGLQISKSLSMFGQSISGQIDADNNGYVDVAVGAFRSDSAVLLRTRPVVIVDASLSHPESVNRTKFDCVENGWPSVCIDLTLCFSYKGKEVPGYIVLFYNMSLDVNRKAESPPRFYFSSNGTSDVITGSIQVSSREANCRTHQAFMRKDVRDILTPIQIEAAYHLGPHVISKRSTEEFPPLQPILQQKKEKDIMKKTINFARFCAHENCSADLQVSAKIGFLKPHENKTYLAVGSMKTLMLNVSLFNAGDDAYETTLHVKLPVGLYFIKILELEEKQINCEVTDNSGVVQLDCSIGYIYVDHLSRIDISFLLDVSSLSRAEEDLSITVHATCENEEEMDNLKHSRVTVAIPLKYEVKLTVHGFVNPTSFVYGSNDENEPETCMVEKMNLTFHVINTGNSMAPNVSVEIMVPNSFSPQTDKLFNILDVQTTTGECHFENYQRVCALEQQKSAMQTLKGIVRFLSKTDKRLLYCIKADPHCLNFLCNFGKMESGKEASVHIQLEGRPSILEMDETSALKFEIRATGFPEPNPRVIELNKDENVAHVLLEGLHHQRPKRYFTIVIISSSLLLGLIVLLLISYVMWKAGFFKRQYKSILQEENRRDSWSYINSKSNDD
Experiment [8] is described as follows: superoxide lowering in aged yeast cells, pilot screen, validation compound set (AID 2706;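 active = superoxide response below 65% of plate, a cut near 3 SD across the whole screen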;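 note: yeast exposed to compound for one week at 30 degrees C before staining; 100% = mean of all compound wells on the same plate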). The settings on record: S. cerevisiae aging, superoxide DHE fluorescence; at 10 µM; stronger effect = lower value.
Experiment [9] has as its target Beta-adrenergic receptor kinase 1 (Homo sapiens) (UniProt P25098). Briefly: GRK2 binders displacing RNA aptamer, biochemical, validation, human GRK2, bead flow cytometry (AID 488806;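 active = aptamer binding inhibition above 30%, about 3 SD of noise from non-fluorescent compounds; inactive = inhibition at or below 30%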). The settings on record: bead-bound GRK2, FAM-aptamer displacement, at 10 µM, stronger effect = higher value.
The target of experiment [10] is Beta-2 adrenergic receptor (Homo sapiens) (UniProt P07550). The experiment can be described thus: beta2AR agonists driving receptor internalization, pilot screen, cell-based, FAP fluorogen, flow cytometry, validation set (AID 504459).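 Note: agonist-driven loss of surface beta2AR via internalization measured by FAP dye flow cytometry.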 The settings on record: Am2.2-beta2AR cells, FAP surface receptor flow cytometry; at 10 µM; stronger effect = higher value.
Beta-2 adrenergic receptor (Homo sapiens), sequence (P07550 whole entry, looked up): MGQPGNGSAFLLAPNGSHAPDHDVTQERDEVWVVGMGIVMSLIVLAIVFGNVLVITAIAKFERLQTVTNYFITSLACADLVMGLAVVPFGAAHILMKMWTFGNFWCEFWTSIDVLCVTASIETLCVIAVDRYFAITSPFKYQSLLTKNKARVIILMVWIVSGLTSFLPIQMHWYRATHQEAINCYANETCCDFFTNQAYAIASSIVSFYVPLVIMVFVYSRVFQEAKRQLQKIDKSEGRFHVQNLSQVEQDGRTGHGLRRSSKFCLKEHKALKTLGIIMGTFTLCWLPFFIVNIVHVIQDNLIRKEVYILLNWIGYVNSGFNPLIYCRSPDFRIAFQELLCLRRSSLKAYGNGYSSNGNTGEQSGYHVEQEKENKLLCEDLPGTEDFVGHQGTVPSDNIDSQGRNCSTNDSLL
Experiment [11] concerns the target AP-2 complex subunit beta (Homo sapiens) (UniProt P63010). Briefly: inhibitors of arrestin peptide binding to AP2, pilot screen, biochemical, validation set, GST-AP2 beads, flow cytometry (AID 504541;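 active = inhibition above 54%, about 3 SD of non-fluorescent compounds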;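 note: AP2 carries R879A mutation and is captured from E. coli lysate; bead-bound FITC arrestin peptide fluorescence measuring arrestin peptide binding to AP2; 0% = DMSO wells and 100% = excess unlabeled arrestin peptide control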). To be noted: FITC arrestin peptide, at 10 µM, stronger effect = higher value, AP2 beta2 appendage fragment, R879A mutant.
Experiment [12] can be described thus: yeast V-ATPase proton transport modulators, S. cerevisiae, pHLuorin, HTS validation (AID 504600; in the data active = response above about 15%;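 note: plate controls were DMSO for no effect and reference compound for full effect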). To be noted: S. cerevisiae pHLuorin cytosolic pH, at 10 µM, stronger effect = higher value.
The test system of experiment [13] is anti-desmoglein-3 scFv antibody binding to human DSG3. Briefly: inhibitors of anti-DSG3 scFv binding to DSG3, pilot screen, biochemical, validation compound set, bead-based, flow cytometry (AID 588368;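 active = binding below the plate cutoff, the plate median minus 3 SD, with a reading above zero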;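 note: signal is the median channel fluorescence of bead-bound GFP antibody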). To be noted: Protein G beads, DSG3-Fc, scFv-GFP binding, at 10 µM, stronger effect = lower value.
The nature of experiment [14]: inhibitors of fungal efflux pumps CDR1, CDR2, MDR1, pilot screen, validation compound set, multiplex, phenotypic (AID 588506;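 active = efflux inhibition above 0.42, the validation set average plus 4 SD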;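 note: Nile Red retained in cells so higher fluorescence means more efflux inhibition; 0 = negative control wells and 1 = enniatin B 25 µM full block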). To be noted: S. cerevisiae pump-expressing triplex, Nile Red efflux flow cytometry; at 10 µM; stronger effect = higher value; the pumps come from Candida albicans.
For experiment [15], the target named is ATP-binding cassette sub-family B member 6 (Homo sapiens) (UniProt Q9NP58). The experiment can be described thus: ABCB6 transporter inhibitors, pilot screen, K562-ABCB6 cells, flow cytometry, validation set (AID 588550;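 active = inhibition above the screen-wide mean plus 3 SD, about 51%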;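 note: 0% = DMSO wells and 100% = benzethonium chloride 70 µM positive control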). The settings on record: K562-ABCB6 porphyrin accumulation, 1 h, at 10 µM, stronger effect = higher value.
ATP-binding cassette sub-family B member 6 (Homo sapiens), sequence (Q9NP58 whole entry, looked up): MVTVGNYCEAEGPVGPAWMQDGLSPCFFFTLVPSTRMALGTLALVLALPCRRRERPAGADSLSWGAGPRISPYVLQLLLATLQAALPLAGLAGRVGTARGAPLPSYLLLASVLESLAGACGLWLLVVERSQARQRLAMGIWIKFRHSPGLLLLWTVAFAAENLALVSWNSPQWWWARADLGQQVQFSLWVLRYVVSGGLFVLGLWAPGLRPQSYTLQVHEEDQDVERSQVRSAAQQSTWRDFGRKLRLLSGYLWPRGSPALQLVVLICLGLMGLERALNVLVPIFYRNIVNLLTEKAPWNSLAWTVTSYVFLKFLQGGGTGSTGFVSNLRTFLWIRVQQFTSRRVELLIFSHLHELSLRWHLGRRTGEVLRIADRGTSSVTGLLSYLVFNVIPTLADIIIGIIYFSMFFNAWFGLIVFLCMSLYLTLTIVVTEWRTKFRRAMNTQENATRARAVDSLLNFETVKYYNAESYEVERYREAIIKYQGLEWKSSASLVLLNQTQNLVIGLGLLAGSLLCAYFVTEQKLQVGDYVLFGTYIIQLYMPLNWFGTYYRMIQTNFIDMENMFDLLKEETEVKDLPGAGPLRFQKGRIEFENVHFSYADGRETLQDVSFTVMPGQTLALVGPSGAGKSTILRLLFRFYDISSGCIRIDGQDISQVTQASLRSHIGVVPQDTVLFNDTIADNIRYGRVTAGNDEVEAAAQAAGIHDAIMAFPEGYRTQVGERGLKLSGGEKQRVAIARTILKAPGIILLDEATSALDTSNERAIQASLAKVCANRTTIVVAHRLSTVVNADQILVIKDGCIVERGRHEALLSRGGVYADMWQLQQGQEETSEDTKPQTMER
A short description of experiment [16]: promoters of myeloid differentiation in arrested cells, primary screen, cell-based, GFP/MAC1 double positive, flow cytometry, validation set (AID 588685;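 active = differentiation response of at least 50%, scaled between solvent and reference control, from cells with both markers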;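 note: compound exposure lasts four days before antibody staining and flow analysis; 0% = DMSO wells and 100% = 5 µM fulvestrant positive control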). The settings on record: ER-HoxA9 marrow cells, stronger effect = higher value, normalized: vehicle 0, fulvestrant 100.

As a reminder, the inhibition is the change of the read-out against control, counted positive when it falls.

Records with an inconclusive call do not appear. Calls of active or inactive are those of the source.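 Rule for the calls, unless noted: active = percent response above 42, roughly 3 SD of non-fluorescent test compounds; inactive = the rest.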

Beta-adrenergic receptor kinase 1 (Homo sapiens), sequence (P25098 whole entry, looked up): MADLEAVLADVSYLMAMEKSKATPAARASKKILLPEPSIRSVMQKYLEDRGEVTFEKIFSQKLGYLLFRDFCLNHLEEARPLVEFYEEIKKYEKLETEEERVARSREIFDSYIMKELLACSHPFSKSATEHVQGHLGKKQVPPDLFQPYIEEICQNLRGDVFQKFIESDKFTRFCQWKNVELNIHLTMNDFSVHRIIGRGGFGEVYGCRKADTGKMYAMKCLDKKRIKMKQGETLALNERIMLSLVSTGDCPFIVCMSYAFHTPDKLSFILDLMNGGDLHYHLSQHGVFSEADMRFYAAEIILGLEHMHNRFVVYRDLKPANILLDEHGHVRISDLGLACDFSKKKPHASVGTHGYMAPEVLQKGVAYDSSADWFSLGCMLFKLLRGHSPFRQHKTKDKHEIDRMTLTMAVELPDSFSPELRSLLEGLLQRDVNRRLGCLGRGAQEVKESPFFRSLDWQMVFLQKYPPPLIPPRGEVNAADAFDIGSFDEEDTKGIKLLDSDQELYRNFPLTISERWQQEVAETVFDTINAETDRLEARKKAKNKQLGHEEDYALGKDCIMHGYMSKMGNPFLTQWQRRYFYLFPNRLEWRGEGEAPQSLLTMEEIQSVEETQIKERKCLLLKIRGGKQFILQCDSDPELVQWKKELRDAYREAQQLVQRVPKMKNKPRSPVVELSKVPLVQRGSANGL
AP-2 complex subunit beta (Homo sapiens), sequence (P63010 whole entry, looked up, the tested form may be a part, one chain of several): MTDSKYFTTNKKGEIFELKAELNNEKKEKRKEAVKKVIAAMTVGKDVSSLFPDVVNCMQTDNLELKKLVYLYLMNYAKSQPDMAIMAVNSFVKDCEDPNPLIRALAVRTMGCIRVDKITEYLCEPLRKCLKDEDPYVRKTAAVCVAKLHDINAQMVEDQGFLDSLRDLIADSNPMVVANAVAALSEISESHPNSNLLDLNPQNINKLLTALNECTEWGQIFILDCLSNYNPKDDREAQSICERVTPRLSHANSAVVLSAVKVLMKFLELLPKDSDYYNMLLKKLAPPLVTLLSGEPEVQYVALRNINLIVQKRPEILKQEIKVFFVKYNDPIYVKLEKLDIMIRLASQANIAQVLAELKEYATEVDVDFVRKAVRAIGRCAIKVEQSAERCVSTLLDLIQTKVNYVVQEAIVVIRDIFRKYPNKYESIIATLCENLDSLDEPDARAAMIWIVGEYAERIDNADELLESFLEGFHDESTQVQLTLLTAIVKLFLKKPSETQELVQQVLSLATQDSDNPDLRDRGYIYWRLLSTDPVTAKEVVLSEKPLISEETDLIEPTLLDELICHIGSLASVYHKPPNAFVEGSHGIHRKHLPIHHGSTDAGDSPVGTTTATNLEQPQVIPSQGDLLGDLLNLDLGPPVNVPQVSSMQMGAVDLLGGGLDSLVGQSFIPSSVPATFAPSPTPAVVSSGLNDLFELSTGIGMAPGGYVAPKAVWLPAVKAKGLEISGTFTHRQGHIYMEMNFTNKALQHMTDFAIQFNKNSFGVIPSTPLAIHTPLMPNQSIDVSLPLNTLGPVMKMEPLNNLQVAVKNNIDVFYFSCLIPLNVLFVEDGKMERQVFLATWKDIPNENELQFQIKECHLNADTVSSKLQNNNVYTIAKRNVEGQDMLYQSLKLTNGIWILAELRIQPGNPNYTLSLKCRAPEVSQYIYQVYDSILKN

With `CCc1nc2ccccc2c(NC(=O)CN2CC(C)CC(C)C2)c1C` (stereo not given), the percent of DMSO control GFP in experiment [1] was 99% (inactive). Also, the figures for the GFP response vs DMSO in experiment [2] and in experiment [4] were 105% (inactive) and 90.7% (inactive), respectively. The percent response of DMSO control in experiment [3] was 101% (inactive). Also, the GFP response, % of DMSO in experiment [5] is 96.2% (inactive). In addition, the double positive events in [6] turned out to be 63.1%. In addition, the vesicle binding response in experiment [6] was 179% (inactive). For the same molecule, the inhibition in experiment [7] was -7.72% (inactive); in [11], -1.11% (inactive); in experiment [15], 10% (inactive). The superoxide response (% of plate) in [8] is 105% (inactive). Besides, in experiment [9], the aptamer binding inhibition is -2% (inactive). Further, the response in experiment [10] is 0.46% (inactive); in experiment [12], 9.89% (inactive). Besides, the binding (% of control) in experiment [13] was 93.8% (inactive). In addition, the efflux inhibition (fraction of control) in [14] was 0.11 (inactive). Further, the differentiation response in experiment [16] is 0.24% (inactive).
As for `O=C(O)CCn1cnc2ccccc2c1=O`, the percent of DMSO control GFP in experiment [1] is 97.8% (inactive). Moreover, the figures for the GFP response vs DMSO in experiment [2] and in [4] were 113% (inactive) and 111% (inactive), respectively. Moreover, the percent response of DMSO control in experiment [3] was 93.9% (inactive). Further, the GFP response, % of DMSO in experiment [5] was 97.4% (inactive). The molecule also yielded a double positive events in [6] of 58.8%. In addition, in experiment [6], the vesicle binding response is 172% (inactive). Further, the results for the inhibition in [7], in [11] and in [15] were 9.13% (inactive), -3.21% (inactive) and 7% (inactive), respectively. In experiment [8], the superoxide response (% of plate) was 101% (inactive). In experiment [9], the aptamer binding inhibition is 4% (inactive). For the same molecule, the results for the response in [10] and in experiment [12] were -1.18% (inactive) and 5.74% (inactive), respectively. Further, in [13], the binding (% of control) is 101% (inactive). The efflux inhibition (fraction of control) in [14] is -0.28 (inactive). In addition, the differentiation response in experiment [16] is -8.8% (inactive).
On to `COc1cc2cc(C)nc(Cc3cccc4ccccc34)c2cc1OC`, for which the percent of DMSO control GFP in experiment [1] is 102% (inactive). The figures for the GFP response vs DMSO in [2] and in experiment [4] were 105% (inactive) and 82.3% (inactive), respectively. Further, the percent response of DMSO control in [3] was 98.2% (inactive). In experiment [5], the GFP response, % of DMSO was 97.7% (inactive). In [6], the double positive events turned out to be 59.9%. Also, in experiment [6], the vesicle binding response is 204% (inactive). Besides, the values for the inhibition in experiment [7], in experiment [11] and in experiment [15] were 1.12% (inactive), 8.39% (inactive) and -9% (inactive), respectively. Also, in [8], the superoxide response (% of plate) is 95.6% (inactive). Also, the aptamer binding inhibition in experiment [9] is 3% (inactive). For the same molecule, the response in experiment [10] is 9.84% (inactive); in [12] it was -0.08% (inactive). For the same molecule, in experiment [13], the binding (% of control) is 101% (inactive). Besides, in experiment [14], the efflux inhibition (fraction of control) was 0.04 (inactive). Besides, the differentiation response in experiment [16] is 4.21% (inactive).
Turning to `O=C1C2CC=C(Cl)CC2C(=O)N1CCc1c[nH]c2ccccc12` (stereo not given), the percent of DMSO control GFP in experiment [1] was 90.2% (inactive). Moreover, the GFP response vs DMSO in [2] was 108% (inactive); in experiment [4] it was 80.9% (inactive). Moreover, the percent response of DMSO control in experiment [3] was 104% (inactive). Moreover, the GFP response, % of DMSO in experiment [5] was 97.5% (inactive). This molecule also returned a double positive events in experiment [6] of 55.5%. Moreover, the vesicle binding response in experiment [6] was 129% (inactive). The inhibition in experiment [7] was 16.2% (inactive); in experiment [11], 0.6% (inactive); in [15], 12% (inactive). In addition, the superoxide response (% of plate) in experiment [8] is 114% (inactive). Further, in experiment [9], the aptamer binding inhibition is 8% (inactive). The figures for the response in experiment [10] and in experiment [12] were -5.28% (inactive) and -1.1% (inactive), respectively. For the same molecule, in experiment [13], the binding (% of control) was 103% (inactive). Also, the efflux inhibition (fraction of control) in [14] was 0.09 (inactive). The differentiation response in [16] is -12.3% (inactive).
With `CN(C)[C@@H]1C(=O)C(C(=O)NCN2CCCC2)=C(O)[C@@]2(O)C(=O)C3=C(O)c4c(O)cccc4[C@@](C)(O)C3CC12` (stereo not given in full), in experiment [1], the percent of DMSO control GFP was 103% (inactive). Moreover, the GFP response vs DMSO in experiment [2] is 119% (inactive); in [4], 95.7% (inactive). For the same molecule, the percent response of DMSO control in experiment [3] is 112% (inactive). For the same molecule, the GFP response, % of DMSO in experiment [5] was 93.3% (inactive). In addition, the double positive events in experiment [6] came out at 59%. Further, the vesicle binding response in [6] is 145% (inactive). The inhibition in experiment [7] was -45.9% (inactive); in [11], 94.1% (active); in experiment [15], 8% (inactive). Moreover, the superoxide response (% of plate) in experiment [8] is 107% (inactive). The aptamer binding inhibition in experiment [9] is 92% (active). The figures for the response in [10] and in experiment [12] were 12.3% (inactive) and -6.79% (inactive), respectively. Besides, the binding (% of control) in [13] was 30.6% (active). Besides, the efflux inhibition (fraction of control) in [14] is -0.06 (inactive). For the same molecule, in [16], the differentiation response was 19.6% (inactive).

Values taken from PubChem BioAssay.
